Reference: PubChem BioAssay AID651699 (Sanford-Burnham Center for Chemical Genomics, 2012)
Out of some 360,000 compounds screened, about 2,100 (0.58%) were called active. Rule as the data show it: active = inhibition above about 36%; inactive = the rest. What follows is part of a selection rich in actives, with near analogues and random picks from the rest.

Target: NEDD8-conjugating enzyme Ubc12 (Homo sapiens) + NEDD8-activating enzyme E1 regulatory subunit (Homo sapiens) (UniProt P61081+Q13564)
Assay: NEDD8 transfer onto cullin, blockade – biochemical, TR-FRET, uHTS, NAE and Ubc12, primary screen (AID 651699)
Conditions: TR-FRET cullin neddylation, at 25 µM, stronger effect = higher value

NEDD8-conjugating enzyme Ubc12 (Homo sapiens) + NEDD8-activating enzyme E1 regulatory subunit (Homo sapiens), sequence (P61081 whole entry, looked up): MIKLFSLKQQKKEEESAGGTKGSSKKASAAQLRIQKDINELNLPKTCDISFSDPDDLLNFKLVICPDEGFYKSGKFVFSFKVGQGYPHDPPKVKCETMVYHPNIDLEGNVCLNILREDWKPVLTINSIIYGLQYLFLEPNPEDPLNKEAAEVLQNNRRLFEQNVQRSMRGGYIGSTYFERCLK
NEDD8-conjugating enzyme Ubc12 (Homo sapiens) + NEDD8-activating enzyme E1 regulatory subunit (Homo sapiens), sequence (Q13564 whole entry, looked up): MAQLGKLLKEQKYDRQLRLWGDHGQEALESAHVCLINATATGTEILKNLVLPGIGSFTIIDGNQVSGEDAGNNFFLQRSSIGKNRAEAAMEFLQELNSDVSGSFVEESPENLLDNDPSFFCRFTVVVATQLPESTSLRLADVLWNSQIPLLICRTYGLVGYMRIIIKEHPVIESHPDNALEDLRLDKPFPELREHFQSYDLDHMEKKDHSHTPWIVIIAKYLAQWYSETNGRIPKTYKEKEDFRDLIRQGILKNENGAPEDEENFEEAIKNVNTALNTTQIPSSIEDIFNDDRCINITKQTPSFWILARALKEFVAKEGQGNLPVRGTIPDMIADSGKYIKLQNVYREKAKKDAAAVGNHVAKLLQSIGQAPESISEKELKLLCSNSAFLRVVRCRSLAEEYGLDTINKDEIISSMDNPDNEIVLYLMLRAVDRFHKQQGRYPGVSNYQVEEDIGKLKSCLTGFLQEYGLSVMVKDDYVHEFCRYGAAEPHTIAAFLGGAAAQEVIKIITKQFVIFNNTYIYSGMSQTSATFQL

Structure (SMILES)	inhibition
CCN1c2nc3c(C)cccn3c(=O)c2CC2(C(=O)N(C)C(=O)N(C)C2=O)C1C (stereo not given)	41.1% (active)
COc1ccc2c(c1)[C@]13CCCCC1C(C2)N(C)CC3 (stereo not given in full)	-8.52% (inactive)
COc1cccc(OC)c1C(=O)NC(=S)N1C[C@H]2C[C@H](C1)c1cccc(=O)n1C2	-2.07% (inactive)
CC(c1ccccc1)(c1ccccc1)c1ccncc1	-5.54% (inactive)
CCCCC(=O)N/N=C/c1c(O)n(CC)c(=S)n(CC)c1=O	-37% (inactive)
CC1(C)Cc2c(C#N)c(N3CCNCC3)nc(-c3ccco3)c2CS1	25.7% (inactive)
CCCCCn1c(=O)c(C(=O)NCc2ccccn2)c(O)c2ccccc21	4.17% (inactive)
O=c1[nH]c(=O)n(CCc2ccc(F)cc2)c(O)c1/C=N/N1CCCCC1	-6.7% (inactive)
O=C(c1cc(S(=O)(=O)N2CCOCC2)ccc1F)N1CCC2(CC1)OCCO2	4.52% (inactive)
COP(=O)(NS(=O)(=O)c1ccccc1)OC	-0.79% (inactive)
c1ccc2sc(N3CCNCC3)nc2c1	1.66% (inactive)
COC(=O)CN1C(=O)C2(C(C(=O)OC)=C(N)Oc3ccccc32)C2=C1CC(C)(C)CC2=O (stereo not given)	0.61% (inactive)
O=C(CCC(=O)N1C[C@H]2C[C@@H](C1)c1cccc(=O)n1C2)NCc1ccccc1C(F)(F)F	-4.64% (inactive)
CC(=CCOc1ccc2ccc(=O)oc2c1)C1=CC(=O)C(C)(C)O1	48.3% (active)
CN1C2C=C(N(C(=O)c3ccc(Cl)cc3)c3ccccc3)CC1CC2 (stereo not given)	0.6% (inactive)
COc1ccc(C(=O)C2CCCN(Cc3ccc(C)s3)C2)cc1OC (stereo not given)	0.31% (inactive)
CCCCC(=O)N/N=C/c1c(O)n(CCC2=CCCCC2)c(=O)[nH]c1=O	52.9% (active)
CCC(C)n1c(O)c(/C=N/Nc2nc3c(c(=O)n(C)c(=O)n3C)n2C)c(=O)[nH]c1=S (stereo not given)	40.5% (active)
COC(=O)C1=C(c2ccccc2)C[C@@H]2CC[C@H]1N2C(=O)N1CCCCC1	-6.19% (inactive)
CCN1C(=O)NC(=O)C2(CCCC2)C1=O	1.81% (inactive)
